The results in this text go back to PMC7862700, “An all-to-all approach to the identification of sequence-specific readers for epigenetic DNA modifications on cytosine”.

Test in all cases: DAPPL (digital affinity profiling via proximity ligation, sequencing); 10 mM Tris-HCl pH 7.5, 50 mM NaCl, 1 mM DTT, 4% glycerol, room temperature, 30 min; GST-TFs on glutathione beads, 16-mer random dsDNA library, 0.1% formaldehyde crosslink after washing; high values mean tight binding
What all share (conditions): protein: recombinant; tags: N-terminal GST; dsDNA, one strand shown

The target in one experiment is T1, ERF (Homo sapiens, UniProt P50548 1-548).
T1 sequence: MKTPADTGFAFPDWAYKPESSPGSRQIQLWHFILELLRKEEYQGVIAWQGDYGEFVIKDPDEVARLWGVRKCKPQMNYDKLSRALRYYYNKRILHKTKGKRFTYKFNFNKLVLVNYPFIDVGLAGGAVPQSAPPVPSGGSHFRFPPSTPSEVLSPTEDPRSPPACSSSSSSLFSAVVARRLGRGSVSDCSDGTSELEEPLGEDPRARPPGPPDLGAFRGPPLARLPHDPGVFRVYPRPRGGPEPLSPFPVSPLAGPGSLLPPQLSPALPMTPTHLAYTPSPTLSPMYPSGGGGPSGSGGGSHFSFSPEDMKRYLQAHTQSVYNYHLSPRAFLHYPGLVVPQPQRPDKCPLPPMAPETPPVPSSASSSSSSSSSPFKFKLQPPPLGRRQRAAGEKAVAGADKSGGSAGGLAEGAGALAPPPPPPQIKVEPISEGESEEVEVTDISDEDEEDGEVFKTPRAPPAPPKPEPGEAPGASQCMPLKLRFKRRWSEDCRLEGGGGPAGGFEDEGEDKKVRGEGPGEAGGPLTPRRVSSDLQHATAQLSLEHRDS
In a few lines:
(§1)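 Sequencing on an Illumina NextSeq500 followed washing, crosslinking with 0.1% formaldehyde, proximity ligation (BsaI/T4 ligase, 1 h, 37 °C) and PCR amplification of pools that had been incubated for 30 min at room temperature with 200 nmole of a random double-stranded 16-mer DNA library in Tris/NaCl/DTT/glycerol buffer. Each pool held DNA-barcoded human transcription factors, expressed in yeast as GST fusions and captured on glutathione beads, plus a tag-only sample. Binding signal is a hexamer's read frequency for a factor divided by its frequency in the tag-only sample.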

The target in the next experiment is T2, ETV3L (Homo sapiens, UniProt Q6ZN32 1-361).
T2 sequence: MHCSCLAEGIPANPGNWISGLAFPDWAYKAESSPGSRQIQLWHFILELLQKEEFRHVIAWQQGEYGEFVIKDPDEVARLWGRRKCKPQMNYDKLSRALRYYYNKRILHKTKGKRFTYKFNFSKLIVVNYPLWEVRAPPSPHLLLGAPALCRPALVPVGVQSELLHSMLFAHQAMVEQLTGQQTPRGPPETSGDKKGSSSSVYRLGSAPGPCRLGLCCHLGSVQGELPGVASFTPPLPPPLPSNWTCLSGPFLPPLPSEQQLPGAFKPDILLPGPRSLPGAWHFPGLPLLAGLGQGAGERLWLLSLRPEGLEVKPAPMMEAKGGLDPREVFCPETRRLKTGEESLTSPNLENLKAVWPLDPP
In a few lines: as §1

Another experiment deals with T3, ETS2 (Homo sapiens, UniProt P15036 1-469).
T3 sequence: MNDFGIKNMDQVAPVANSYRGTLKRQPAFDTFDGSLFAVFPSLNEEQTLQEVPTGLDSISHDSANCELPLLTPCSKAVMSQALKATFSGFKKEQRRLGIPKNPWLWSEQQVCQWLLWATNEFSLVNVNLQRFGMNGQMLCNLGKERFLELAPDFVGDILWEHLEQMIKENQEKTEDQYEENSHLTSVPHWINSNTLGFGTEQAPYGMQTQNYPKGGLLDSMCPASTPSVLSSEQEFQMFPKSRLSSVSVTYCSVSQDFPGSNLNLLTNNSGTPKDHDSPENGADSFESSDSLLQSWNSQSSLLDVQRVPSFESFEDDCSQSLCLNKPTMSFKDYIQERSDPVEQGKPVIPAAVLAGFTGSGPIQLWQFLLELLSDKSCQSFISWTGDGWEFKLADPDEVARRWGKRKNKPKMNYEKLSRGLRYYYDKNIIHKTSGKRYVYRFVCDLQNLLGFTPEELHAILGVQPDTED
In a few lines:
as §1

The target in the next experiment is T4, SPDEF (Homo sapiens, UniProt O95238 1-335).
T4 sequence: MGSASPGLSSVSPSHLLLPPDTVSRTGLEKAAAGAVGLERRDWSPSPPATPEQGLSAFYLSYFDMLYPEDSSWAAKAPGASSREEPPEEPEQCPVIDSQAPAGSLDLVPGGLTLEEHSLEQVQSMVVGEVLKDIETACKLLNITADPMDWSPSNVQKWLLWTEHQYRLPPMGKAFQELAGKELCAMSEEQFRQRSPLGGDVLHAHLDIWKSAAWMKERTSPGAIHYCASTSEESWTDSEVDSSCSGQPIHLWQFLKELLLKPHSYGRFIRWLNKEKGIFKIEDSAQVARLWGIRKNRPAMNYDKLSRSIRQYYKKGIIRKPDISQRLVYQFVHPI
Put shortly:
as §1

A further experiment has as its target T5, ETV7 (Homo sapiens, UniProt Q9Y603 1-341).
T5 sequence: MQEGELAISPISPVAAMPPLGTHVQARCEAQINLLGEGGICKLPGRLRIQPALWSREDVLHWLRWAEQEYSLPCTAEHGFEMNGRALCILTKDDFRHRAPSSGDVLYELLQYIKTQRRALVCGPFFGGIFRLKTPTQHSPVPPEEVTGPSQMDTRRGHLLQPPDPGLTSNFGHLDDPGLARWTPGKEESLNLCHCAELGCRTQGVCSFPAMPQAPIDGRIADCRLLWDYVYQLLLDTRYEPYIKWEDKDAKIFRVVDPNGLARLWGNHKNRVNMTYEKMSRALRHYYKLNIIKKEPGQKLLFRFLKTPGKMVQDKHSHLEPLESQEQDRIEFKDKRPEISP
In a few lines:
as §1

For the next experiment, the target named is T6, ELF5 (Homo sapiens, UniProt Q9UKW6-2 1-255).
T6 sequence: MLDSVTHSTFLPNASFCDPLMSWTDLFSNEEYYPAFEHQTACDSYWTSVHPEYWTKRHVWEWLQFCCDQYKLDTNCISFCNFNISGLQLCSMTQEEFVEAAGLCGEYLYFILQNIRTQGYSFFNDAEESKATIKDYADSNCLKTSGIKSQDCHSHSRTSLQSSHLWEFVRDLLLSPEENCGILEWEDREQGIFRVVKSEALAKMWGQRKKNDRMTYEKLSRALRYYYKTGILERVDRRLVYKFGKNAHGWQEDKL
Put shortly:
as §1

The target in the next experiment is T7, ETV3 (Homo sapiens, UniProt P41162-2 1-143).
T7 sequence: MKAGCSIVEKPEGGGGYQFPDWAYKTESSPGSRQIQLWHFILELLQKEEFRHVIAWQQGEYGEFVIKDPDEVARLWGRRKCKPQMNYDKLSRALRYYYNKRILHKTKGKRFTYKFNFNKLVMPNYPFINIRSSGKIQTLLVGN
In a few lines: as §1

A further experiment concerns the target ETV6 (Homo sapiens, UniProt P41212 1-452). In a few lines:
as §1

Chain of ETV6 (P41212 whole entry): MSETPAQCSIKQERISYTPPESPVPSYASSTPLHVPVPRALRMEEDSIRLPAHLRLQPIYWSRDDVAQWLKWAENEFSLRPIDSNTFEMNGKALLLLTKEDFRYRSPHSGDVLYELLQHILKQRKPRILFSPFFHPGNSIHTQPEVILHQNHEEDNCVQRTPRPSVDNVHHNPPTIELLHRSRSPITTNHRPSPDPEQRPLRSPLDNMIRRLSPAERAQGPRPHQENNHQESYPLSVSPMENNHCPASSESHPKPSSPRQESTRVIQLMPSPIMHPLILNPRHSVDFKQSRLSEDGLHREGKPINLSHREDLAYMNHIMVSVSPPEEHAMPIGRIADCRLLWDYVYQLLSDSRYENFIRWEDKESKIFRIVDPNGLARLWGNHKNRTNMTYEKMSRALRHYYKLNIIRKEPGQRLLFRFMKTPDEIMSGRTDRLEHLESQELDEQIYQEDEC

Turning to TAACTG, the binding signal in the experiment with ERF was 1.11 fold enrichment (6-mer frequency, TF over GST control); with ETV3L, 1.23 fold enrichment (6-mer frequency, TF over GST control); in the experiment with ETS2 it was 1.31 fold enrichment (6-mer frequency, TF over GST control); with SPDEF, 1.2 fold enrichment (6-mer frequency, TF over GST control); with ETV7, 1.28 fold enrichment (6-mer frequency, TF over GST control); with ELF5, 1.16 fold enrichment (6-mer frequency, TF over GST control). Besides, the binding signal in the experiment with ETV3 was 1.25 fold enrichment (6-mer frequency, TF over GST control); with ETV6, 1.26 fold enrichment (6-mer frequency, TF over GST control).
As to CACTAA, the binding signal in the experiment with ERF is 1.21 fold enrichment (6-mer frequency, TF over GST control); in the experiment with ETV3L, 1.28 fold enrichment (6-mer frequency, TF over GST control); with ETS2 it was 1.18 fold enrichment (6-mer frequency, TF over GST control); with SPDEF it was 1.15 fold enrichment (6-mer frequency, TF over GST control); in the experiment with ETV7, 1.19 fold enrichment (6-mer frequency, TF over GST control); with ELF5, 1.14 fold enrichment (6-mer frequency, TF over GST control). In addition, the binding signal was 1.07 fold enrichment (6-mer frequency, TF over GST control) with ETV3 and 1.12 fold enrichment (6-mer frequency, TF over GST control) with ETV6.
With ATTTCT, the binding signal with ERF is 1.35 fold enrichment (6-mer frequency, TF over GST control); in the experiment with ETV3L it was 1.49 fold enrichment (6-mer frequency, TF over GST control); with ETS2, 1.54 fold enrichment (6-mer frequency, TF over GST control); in the experiment with SPDEF, 1.4 fold enrichment (6-mer frequency, TF over GST control); in the experiment with ETV7, 1.47 fold enrichment (6-mer frequency, TF over GST control); with ELF5, 1.5 fold enrichment (6-mer frequency, TF over GST control). Besides, the binding signal with ETV3 was 1.42 fold enrichment (6-mer frequency, TF over GST control); in the experiment with ETV6 it was 1.39 fold enrichment (6-mer frequency, TF over GST control).
Turning to CAATTA, the binding signal is 1.13 fold enrichment (6-mer frequency, TF over GST control) in the experiment with ERF; 1.11 fold enrichment (6-mer frequency, TF over GST control) with ETV3L; 1.16 fold enrichment (6-mer frequency, TF over GST control) with ETS2; 1.06 fold enrichment (6-mer frequency, TF over GST control) with SPDEF; 1.15 fold enrichment (6-mer frequency, TF over GST control) with ETV7; 1.13 fold enrichment (6-mer frequency, TF over GST control) in the experiment with ELF5. Moreover, the binding signal in the experiment with ETV3 was 1.18 fold enrichment (6-mer frequency, TF over GST control); with ETV6 it was 1.05 fold enrichment (6-mer frequency, TF over GST control).
With TATTAT, the binding signal with ERF is 1.19 fold enrichment (6-mer frequency, TF over GST control); in the experiment with ETV3L it was 1.24 fold enrichment (6-mer frequency, TF over GST control); with ETS2, 1.16 fold enrichment (6-mer frequency, TF over GST control); with SPDEF it was 1.29 fold enrichment (6-mer frequency, TF over GST control); with ETV7, 1.28 fold enrichment (6-mer frequency, TF over GST control); with ELF5 it was 1.2 fold enrichment (6-mer frequency, TF over GST control). Further, the binding signal is 1.27 fold enrichment (6-mer frequency, TF over GST control) in the experiment with ETV3 and 1.3 fold enrichment (6-mer frequency, TF over GST control) with ETV6.
CTAAGA: the binding signal with ERF is 1.08 fold enrichment (6-mer frequency, TF over GST control); in the experiment with ETV3L, 1.21 fold enrichment (6-mer frequency, TF over GST control); with ETS2, 1.17 fold enrichment (6-mer frequency, TF over GST control); with SPDEF, 1.15 fold enrichment (6-mer frequency, TF over GST control); in the experiment with ETV7, 1.25 fold enrichment (6-mer frequency, TF over GST control); with ELF5 it was 1.2 fold enrichment (6-mer frequency, TF over GST control). Further, the binding signal was 1.17 fold enrichment (6-mer frequency, TF over GST control) with ETV3 and 1.23 fold enrichment (6-mer frequency, TF over GST control) with ETV6.
As to TTCTTA, the binding signal with ERF is 1.21 fold enrichment (6-mer frequency, TF over GST control); in the experiment with ETV3L it was 1.4 fold enrichment (6-mer frequency, TF over GST control); with ETS2 it was 1.24 fold enrichment (6-mer frequency, TF over GST control); with SPDEF it was 1.4 fold enrichment (6-mer frequency, TF over GST control); with ETV7, 1.38 fold enrichment (6-mer frequency, TF over GST control); with ELF5, 1.35 fold enrichment (6-mer frequency, TF over GST control). Besides, the binding signal with ETV3 is 1.34 fold enrichment (6-mer frequency, TF over GST control); with ETV6, 1.4 fold enrichment (6-mer frequency, TF over GST control).
